Results on 16 compounds are retold here after article PMC5540273 (PLoS ONE, 2017).

A word on the Kd: it is the equilibrium constant for the complex coming apart. Lower therefore signals a tighter complex.
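Also: kd values determined as follow-up on hits from a single-replicate KINOMEscan panel screen.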

The first assay deals with T1, MEK5.
T1 construct: gene MAP2K5
As for `COc1cc2ncnc(Nc3ccc4nc(-c5ccccc5)[nH]c4c3)c2cc1OC.Cl` [GW282450], the Kd worked out at 670 nM.

The compound `COc1cc(Nc2nccc(N3CCC(NC(=O)Nc4cc(C)ccc4C)C3)n2)cc(OC)c1OC` (stereo not shown) [GSK1379762] displayed a Kd of 53 nM.

Regarding `COc1cc2ncn(-c3cc(OCC4CCCO4)c(C(N)=O)s3)c2cc1OC` (stereo not shown) [GSK204607], the Kd was 81 nM.

For the compound `CC(C)(C)c1ccc(C(=O)Nc2cn3cc(-c4cccnc4)ccc3n2)cc1`, binding was put at a Kd of 190 nM.

For `COc1cc2nccc(Nc3ccc(NC(=O)c4ccc(C)cc4)c(O)c3)c2cc1OC.Cl` [GW440132], binding was put at a Kd of 8.7 nM.

For `Cl.NC(=O)c1cccc(Nc2nccc(Nc3ccc(Oc4cccc(Cl)c4)c(Cl)c3)n2)c1` [GW659008], the Kd came out at 34 nM.

With `COc1cccc(NC(=O)NC2CCN(c3ccnc(Nc4ccc(F)cc4)n3)C2)c1` (stereo not shown) [GSK1379721], binding was characterised by a dissociation constant (Kd) of 500 nM. This Kd lies about 15-fold higher than the previous one.

In turn, `COc1ccc(Nc2nccc(-c3cccc(NC(=O)c4cc5cc(F)ccc5[nH]4)c3)n2)cc1` [GSK1229782] showed a Kd of 200 nM.

Turning to `Fc1cc(Cl)ccc1Nc1ccnc2cc(-c3ccc(CN4CCCCC4)o3)ccc12` [GW560116], binding was characterised by a dissociation constant (Kd) of 890 nM.

Consider `Cl.O=C(Nc1cccc(-c2nn3ncccc3c2-c2ccnc(Nc3cccnc3)n2)c1)c1c(F)cccc1F` [GSK312879], for which binding was put at a Kd of 230 nM. This Kd is about 3.9-fold lower than that of the compound before.

`Cc1ccc(C(=O)Nc2ccc(Nc3ccnc4cc(-c5ccccn5)ccc34)cc2O)cc1.Cl` [GW440146]: the Kd turned out to be 4.7 nM. This Kd is about 49-fold lower than that of the compound before.

`COc1ccc(CNC(=O)NC2CCN(c3ccnc(Nc4cc(OC)c(OC)c(OC)c4)n3)C2)cc1` (stereo not shown) [GSK1379748] registered a Kd of 95 nM.

For the compound `Cn1cncc1-c1ccc2ncnc(Nc3ccc(OCc4ccccc4)cc3)c2c1` [GW320571], the Kd amounted to 450 nM.

The next assay relates to MYLK2.
The compound `O=C(Nc1n[nH]c2nc(-c3nccs3)c(Br)cc12)C1CC1` [SB-742251] returned a Kd of 160 nM. In other words, the sub-micromolar range.

Consider `O=C(Nc1n[nH]c2cc(-c3cccc(F)c3F)ccc12)C1CC1` [SB-733894], for which the Kd was 92 nM.

`O=C(Nc1n[nH]c2nc(-c3nccs3)c(Br)cc12)C1CCCC1` [SB-742609]: the affinity, expressed as Kd, was 130 nM.
